This is one part of a sample in which hits are shown more often than they occur.
Methyltransferases – Primary Screen for Target Class Profiling of Small Molecule Inhibitors of Methyltransferases; 3.9% of 25,000 active; calls only at 40 µM; purified enzyme, MTase-Glo SAH luminescence; hits give low values; AID 1745853, 2022; call rule not given here
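Each enzyme was reacted with SAM and its substrate, with compounds tested once at 40 uM; SAH formed was read by MTase-Glo luminescence.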
* = called active by the depositor; i = inactive; + = active, no number; ! = a repeat was not active. % is scaled to controls: 0 for no effect and ±100 for the full control effect.

SMILES | Methyltransferases
CC1=CCC2C(C)(C)CCCC2(C)C1CC12OC1C(O)C(CO)=CC2O (stereo not given) | i
CC1=CCC[C@@H]2[C@](CCc3ccoc3)(C(=O)O)[C@H](C)CC[C@@]12C | i
CCN1CCN(c2nc3c(S(=O)(=O)c4ccccc4)nnn3c3ccccc23)CC1 | i
CCOc1ccc(CCN2C(=O)c3cc(C(=O)OC)nn3CC2(C)C(=O)NC2CCC(C)CC2)cc1 (stereo not given) | i
Fc1ccc(N2CCCCC2)c(NC(=S)c2ccncc2)c1 | +
CCCN1C(=O)c2c(C(=O)NCc3ccc(OC)cc3)ncn2CC1(C)C(=O)NCCC(C)C (stereo not given) | i
CCCN1C(=O)c2nc3ccccc3n2CC1(C)C(=O)NC1CCCCC1 (stereo not given) | i
CCN1CCN(Cc2ccc(NC(=O)Nc3ccc(Oc4cc(NC)ncn4)cc3)cc2C(F)(F)F)CC1 | +
CCN1CCC[C@@H]1CNC(=O)c1ccc2c(c1)NC(=O)/C(=C/c1ccccc1F)S2 | +
CC1(CO)CC[C@]2(C(=O)O[C@@H]3O[C@H](CO)[C@@H](O)[C@H](O)[C@H]3O)CC[C@]3(C)C(=CCC4[C@@]5(C)CC[C@H](O[C@@H]6O[C@H](C(=O)O)[C@@H](O)[C@H](O)[C@H]6O)C(C)(C)C5CC[C@]43C)C2C1 (stereo not given in full) | i
CS(=O)(=O)c1ccc(-n2nc(C(F)(F)F)cc2-c2ccc(F)cc2)cc1 | i
COc1cc2c(Oc3ccc(-c4cnc(Nc5ccc(F)cc5)n(C)c4=O)cc3F)ccnc2cc1OCCCN1CCOCC1 | i
O=C(NCc1ccccn1)C1CCN(c2cc(C3CC(O)C3)ncn2)CC1 (stereo not given) | i
CC(C)Cn1c(=O)c2ccccc2n2c(=O)n(CC(=O)Nc3ccc4c(c3)OCCO4)nc12 | i
O=C(Nc1cccc(F)c1)N1CCn2cccc2C1Cc1ccccc1 (stereo not given) | i
Cc1ccccc1N1C(=O)c2cc3ccccc3n2CC1(C)C(=O)NCCC(C)C (stereo not given) | i
O=C(CCc1ccccc1)N1CCCC(CN2CCCC2)CC1 (stereo not given) | i
CCCn1c(=O)c2ccccc2n2c(SCC(=O)Nc3cc(Cl)ccc3C)nnc12 | i
C=C1C(=O)OC2/C=C(/C)C3=CC(=O)C(C)(CC(OC(=O)/C(C)=C/COC(C)=O)C12)O3 (stereo not given) | +
COc1cccc(-c2ccc(NC(=O)C3=C(C(=O)O)CCC3)c(F)c2)c1 | i
CC(NC(=O)c1cc2n(n1)CC(C)(C(=O)NC1CCCCC1)N(C)C2=O)c1ccccc1 (stereo not given) | i
CSc1ccc(CCNC(=O)CCCn2ccc3cc(S(=O)(=O)N4CCCC4)ccc32)cc1 | i
COc1ccc(OC)c(NC(=O)c2sc(=S)n3c2[nH]c(=O)c2ccc(Cl)cc23)c1 | +
CC(N)(Cc1ccc(O)c(O)c1)C(=O)O (stereo not given) | +
CCCn1c(=O)c2cc(Cl)ccc2n2c(SCC(=O)NCc3ccc(Cl)cc3)nnc12 | i
SMILES | Methyltransferases
CC(O)(CC(=O)O)CC(=O)OCc1ccc(O[C@@H]2O[C@H](CO)[C@@H](O)[C@H](O)[C@H]2O)cc1 (stereo not given in full) | +
Cc1ccc(CNC(=O)CCc2nnc3n(Cc4ccccc4)c(=O)c4ccccc4n23)cc1 | i
CC(C)OCCCn1c(=O)c2ccccc2n2c(CCC(=O)NCc3ccc(F)cc3)nnc12 | i
COc1ccc(-c2oc3ccc(C)cc3c(=O)c2O)cc1OC | +
CC1(C(=O)NC2CCCCCC2)Cn2nc(-c3ccco3)cc2C(=O)N1Cc1ccco1 (stereo not given) | i
CCN(CC)CCCN1C(=O)c2ccc(-c3ccco3)n2CC1(C)C(=O)NC1CCCCC1 (stereo not given) | i
O=c1c(O)c(-c2ccc(O)c(O)c2)oc2cc(O)cc(O)c12 | +!
COc1ccc(-c2nnc(-c3ccc(Cl)c(S(=O)(=O)N4CCC(C)CC4)c3)o2)cc1OC | i
O=C(CCCc1nnc2n3nc(-c4ccccc4)nc3c3ccccc3n12)NCc1ccccc1 | i
COc1ccccc1CNC(=O)c1cc2n(n1)CC(C)(C(=O)NCCC(C)C)N(C)C2=O (stereo not given) | i
COc1ccc(CN2C(=O)c3cc4sccc4n3CC2(C)C(=O)NC2CCCCCC2)cc1 (stereo not given) | i
CC1CCN(S(=O)(=O)c2ccc3c(ccn3CCC(=O)NC3CCCC(C)C3C)c2)CC1 (stereo not given) | i
Cc1ccc(Cn2nc3n(CC(C)C)c(=O)c4ccc(C(=O)NC5CCCC5)cc4n3c2=O)cc1 | i
CC(C)CCn1c(=O)c2ccc(C(=O)NC3CCCCC3)cc2n2c(=O)n(Cc3ccccc3)nc12 | i
CCC1c2ccc(C)n2CCN1C(=O)Nc1cccc(C)c1 (stereo not given) | i
COC(=O)c1ncn2c1C(=O)N(Cc1ccc3c(c1)OCO3)C(C)(C(=O)NC1CCCCC1)C2 (stereo not given) | i
C=C1C(=O)OC2C3=C(C)C(=O)CC3C(C)CC(O)C12 (stereo not given) | i
C#Cc1cccc(Nc2ncnc3cc(OC)c(OCCCCCCC(=O)NO)cc23)c1 | +
COC(=O)[C@H](Cc1cccc(C(=N)N)c1)[C@@H](C)NC(=O)c1ccc(-c2cc[n+]([O-])cc2)cc1 | +
CCCN1C(=O)c2c(C(=O)NCCC3=CCCCC3)ncn2CC1(C)C(=O)NCc1ccc(F)cc1 (stereo not given) | i
Cc1cc(Nc2nc(-c3ccccc3)nc3ccccc23)n[nH]1 | i
CC1(C(=O)NCc2ccccc2)Cn2cnc(C(=O)NCc3cccnc3)c2C(=O)N1C1CC1 (stereo not given) | i
CCc1nc2c(=O)n(CC(=O)N3CCN(c4cccc(C)c4C)CC3)nc(C)c2s1 | i
CC1CCN(CCCNC(=O)CCc2nnc3n(Cc4ccccc4Cl)c(=O)c4ccccc4n23)CC1 | +
COc1ccc(CN2C(=O)c3cc4sccc4n3CC2(C)C(=O)NC2CCCCC2)cc1OC (stereo not given) | i
SMILES | Methyltransferases
O=C1Nc2ccccc2/C1=C/c1cc(O)ccc1O | +
Cc1ccc(CNc2ncnc3ccc(-c4ccc(CO)o4)cc23)o1 | +
CN(C)CC1CCn2c(c(C3=C(c4cn(C)c5ccccc45)C(=O)NC3=O)c3ccccc32)C1 (stereo not given) | +!
CCCn1c(=O)c2cc(Cl)ccc2n2c(=O)n(CC(=O)NCc3ccccc3Cl)nc12 | i
COc1ccc2cc3n(c2c1)CC(C)(C(=O)NC1CCCC1)N(CCc1ccc(Cl)cc1)C3=O (stereo not given) | i
CC(C)CN1CC(COc2ccc3ccccc3c2)Oc2ccnc(-c3ccc(OCC(=O)O)cc3)c2C1=O (stereo not given) | i
COc1cccc(N2C(=O)c3cc4sccc4n3CC2(C)C(=O)NC2CCCCCCC2)c1 (stereo not given) | i
c1cc(NC2CCNCC2)nc(-c2cnc3ccccn23)c1 | +

Screens (PubChem)
